Among the data in PubChem BioAssay (NCATS) are Potency values, retold here.

Results filed as inconclusive are left out. A call without a number means that no potency is given here. Active and inactive are the calls of the source. The call rests on the fitted dose curve; tested in HEK293 reporter line.

The nature of this test: qHTS for Inhibitors of the Functional Ribonucleoprotein Complex (vRNP) of Lassa (LASV) Arenavirus: LASV Primary Screen - GLuc reporter signal (AID 1347082). Further: nearly all actives have a fitted effect of over 60% in size. The conditions noted are these: LASV minigenome vRNP, Gaussia luciferase reporter; series mostly up to 57.5 µM.
Regarding `CC(C)CC(=O)O`, the Potency entry is “inactive”.
Regarding `CC(O)[C@H]1CC[C@H]2[C@@H]3CC[C@H]4C[C@@H](O)CC[C@]4(C)[C@H]3C(=O)C[C@]12C` (some centres not stated), the Potency result was “inactive”.
Under `C=C1C[C@H](O)[C@@H]2[C@H](OC(=O)[C@H]2C)[C@H]2[C@H](C)[C@@H](O)C[C@@H]12` stands “inactive”; under `COc1ccc2[nH]c3c(c2c1)CCNC3C` (configuration not stated), “inactive”; under `CCCCC(C)/C=C(C)/C=C(\C)C(=O)NC1=CC(O)(/C=C/C=C/C=C/C(=O)NC2=C(O)CCC2=O)C2OC2C1=O` (configuration not stated), “inactive”.
Take `COc1c2c(nc3occc13)C(CC=C(C)C)(OC)C(OC(C)=O)CC2` (configuration not stated): the Potency entry was “inactive”.
As to `O=Cc1cc2ccccc2o1`, the Potency result was “inactive”.
Under `COc1ccc(CCN)cc1` stands “inactive”; under `C[N+]1([O-])CCC[C@@H]1c1cccnc1` (some centres not stated), “inactive”.
With `CCCCCCCC/C=C/CCCOC(C)=O` the entry was “inactive”; with `CC1(C)CCc2c([nH]c3ccccc3c2=O)O1`, “inactive”.
With `Cn1cccc1-c1cccnc1` the entry was “inactive”; with `CC(=O)C1CCC2C3CCC4=CC(=O)C=CC4(C)C3C(=O)CC12C` (configuration not stated), “inactive”; with `COc1cc(CCc2cc(NC(=O)c3ccc(N4C[C@@H](C)N[C@@H](C)C4)cc3)n[nH]2)cc(OC)c1`, “inactive”.
Consider `C=C(C)[C@@H]1CCC2=CC(=O)C[C@@H](C)[C@]2(C)C1`, for which the Potency result was “inactive”.
On to `C[C@H]1CC[C@@H]2N(C1)C[C@H]1[C@@H]3C[C@H]4[C@@H](CC(=O)[C@H]5C[C@@H](O)CC[C@@]54C)[C@@H]3CC[C@H]1[C@]2(C)O`, for which the Potency entry is “inactive”.
Under `COC(=O)CC1[C@@]2(C)C[C@]34OC5(C)OC6(C7CC(=O)OC(c8ccoc8)[C@]7(C)CCC6(O5)[C@]13C)C(OC(C)=O)[C@]4(OC(C)=O)C2OC(C)=O` (some centres not stated) stands “inactive”.
